KCNQ2 inh – rat KCNQ2 potassium channel inhibitors, primary screen, cell-based, CHO-K1, FluxOR thallium flux, B-score; Potassium voltage-gated channel subfamily KQT member 2 (Rattus norvegicus), O88943; 20 min; stronger effect = lower value; B-score at 10 µM; actives 1.1% (n = 310,000); AID 2156, 2009;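 active = fluorescence ratio B-score at most minus 3 library SDs, with starting brightness B-score within 2 library SDs, cut at about -5.5 in these data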
Target sequence (O88943 whole entry, looked up): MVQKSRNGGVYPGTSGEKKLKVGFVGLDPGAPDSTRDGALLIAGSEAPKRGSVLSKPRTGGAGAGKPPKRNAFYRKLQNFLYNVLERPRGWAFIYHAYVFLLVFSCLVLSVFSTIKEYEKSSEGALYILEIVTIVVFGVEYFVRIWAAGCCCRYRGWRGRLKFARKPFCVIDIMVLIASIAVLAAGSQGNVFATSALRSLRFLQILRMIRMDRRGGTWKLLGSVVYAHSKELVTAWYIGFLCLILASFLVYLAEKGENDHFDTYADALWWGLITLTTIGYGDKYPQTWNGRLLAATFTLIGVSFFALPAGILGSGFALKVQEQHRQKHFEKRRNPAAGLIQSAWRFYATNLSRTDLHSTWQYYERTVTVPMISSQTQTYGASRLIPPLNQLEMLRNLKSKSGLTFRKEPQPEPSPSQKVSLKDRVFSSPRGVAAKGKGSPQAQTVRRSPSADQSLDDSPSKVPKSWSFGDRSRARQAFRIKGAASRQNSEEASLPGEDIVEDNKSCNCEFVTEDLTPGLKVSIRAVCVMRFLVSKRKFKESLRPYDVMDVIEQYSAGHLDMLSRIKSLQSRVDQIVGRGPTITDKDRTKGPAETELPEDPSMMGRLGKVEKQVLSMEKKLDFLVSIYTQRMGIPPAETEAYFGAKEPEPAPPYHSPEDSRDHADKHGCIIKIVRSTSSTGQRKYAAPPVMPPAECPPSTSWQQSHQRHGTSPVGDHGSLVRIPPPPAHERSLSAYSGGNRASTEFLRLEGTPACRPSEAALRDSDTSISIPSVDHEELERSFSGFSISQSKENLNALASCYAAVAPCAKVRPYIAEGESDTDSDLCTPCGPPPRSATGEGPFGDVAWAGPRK
KCNQ2 pot – potentiators of rat KCNQ2 potassium channel; CHO-K1 KCNQ2, FluxOR thallium flux fluorescence; stronger effect = higher value; actives 0.54% (n = 310,000); Potassium voltage-gated channel subfamily KQT member 2 (Rattus norvegicus), O88943; AID 2239, 2010; B-score at 10 µM;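 active = fluorescence ratio B-score at least 3 SD of library B-scores, with initial fluorescence B-score within 3 of them, cut at about 5.3 in these data; same plate scores as AID 2156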;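 note: B-score of peak minus minimum over baseline fluorescence ratio after K+ and Tl+ stimulus; positive B-score means potentiation of KCNQ2 with more thallium influx and brighter signal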
Numbers without * were called inactive. Rows were chosen to be rich in hits. Some 1.6% of all compounds tested hit in one or more screens of this group.

How did CCOC(=O)C1CCN(S(=O)(=O)c2ccc(C)c(C)c2)CC1 do in these assays?
KCNQ2 inh: inactive; KCNQ2 pot: 1.2

Results for COc1ccccc1CNC(=O)CSc1cc(=O)n(C)c2ccccc12 ?
KCNQ2 inh: inactive; KCNQ2 pot: 0.29

Results for Cc1ccc(-c2cc(C(=O)NCc3ccco3)c3ccccc3n2)o1 ?
KCNQ2 inh: inactive

How did O=C(NCC(c1ccc(F)cc1)N1CCOCC1)c1ccc(C(=O)c2ccccc2)cc1 (stereo not given) do in these assays?
KCNQ2 inh: inactive; KCNQ2 pot: 2.2

What do the screens show for `O=C(NC(Cc1ccccc1)C(=O)N1CCc2ccccc2C1)c1ccccc1` (stereo not given)?
KCNQ2 inh: -6.3*; KCNQ2 pot: -6.3

Results for Cc1ccc(C)c(N2CCN(S(=O)(=O)c3c(C(=O)N4CCCCC4)c(C)n(C)c3C)CC2)c1 ?
KCNQ2 inh: inactive

How did CSCCC(NC(=O)COc1ccccc1)C(=O)N1CCN(c2ccccc2O)CC1 (stereo not given) do in these assays?
KCNQ2 inh: -6.2*; KCNQ2 pot: -6.2

Results for Cc1cccc(CNC(=O)C2CCC(=O)N(Cc3ccccc3F)C2)n1 (stereo not given) ?
KCNQ2 inh: inactive; KCNQ2 pot: 0.15

Results for CCn1ccnc1CN(C)Cc1nc(CCC(C)C)no1 ?
KCNQ2 inh: inactive; KCNQ2 pot: 1

How did COc1ccc2cc(C#N)c(SCC(=O)NNC(=O)Cc3ccccc3)nc2c1 do in these assays?
KCNQ2 inh: -6.2*; KCNQ2 pot: -6.2

What do the screens show for `Cc1ccccc1NC(=O)COC(=O)c1c[nH]c(=O)[nH]c1=O`?
KCNQ2 inh: inactive

How did CCc1cc(SC#N)cc(CC)c1NC(=O)CCl do in these assays?
KCNQ2 inh: inactive; KCNQ2 pot: 5.3*

What do the screens show for `COc1ccc(C2CC(=O)OC3=C2C(=O)CC(C)(C)C3)c(OC)c1` (stereo not given)?
KCNQ2 inh: inactive; KCNQ2 pot: 0.09

How did COc1ccc(N2CC(C(=O)N[C@@H](C)C(=O)NCc3ccccc3OC)CC2=O)cc1 (stereo not given in full) do in these assays?
KCNQ2 inh: inactive; KCNQ2 pot: 0.6

How did O=S(=O)(NCc1cccnc1)c1ccc2ccccc2c1 do in these assays?
KCNQ2 inh: inactive; KCNQ2 pot: 1.4

How did COc1cc(OC)cc(C(=O)Nc2nc(CC(=O)NCc3ccccc3OC)cs2)c1 do in these assays?
KCNQ2 inh: -6.6*; KCNQ2 pot: -6.6

How did CC(C)(C)NC(=O)C(=O)NNC(=O)COc1ccc(Br)cc1 do in these assays?
KCNQ2 inh: inactive; KCNQ2 pot: 6.2*

Results for CCOC(=O)N1CCN(C(=O)c2cccc(N3C(=O)NC4CC3(C)Oc3ccccc34)c2)CC1 (stereo not given) ?
KCNQ2 inh: inactive; KCNQ2 pot: 2.8

What do the screens show for `COc1ccc2oc(C(=O)N(Cc3ccco3)Cc3cccs3)c(C)c2c1`?
KCNQ2 inh: -5.8*; KCNQ2 pot: -5.8

How did Cc1ccc(N(C(=O)c2csnn2)C(C(=O)NCc2ccccc2)c2cccnc2)cc1 (stereo not given) do in these assays?
KCNQ2 inh: inactive

How did CC1CCN(C(=O)c2ccccc2SCC(=O)NCC2CCCCC2)CC1 do in these assays?
KCNQ2 inh: -6*; KCNQ2 pot: -6

How did CC(C)(Oc1ccc(Cl)cc1)C(=O)O/N=C(\N)c1ccncc1 do in these assays?
KCNQ2 inh: inactive; KCNQ2 pot: 0.23

Results for O=C(NNC(=S)NCCc1ccccc1)c1ccc(Br)s1 ?
KCNQ2 inh: inactive

Results for COc1ccc(C)cc1S(=O)(=O)N1CCCC(C(=O)N2CCN(c3ccccc3)CC2)C1 (stereo not given) ?
KCNQ2 inh: inactive

Results for NC1=NC(c2ccccc2)N=C(Nc2ccccc2)N1 (stereo not given) ?
KCNQ2 inh: inactive; KCNQ2 pot: 1.5

What do the screens show for `CCOc1ccccc1CNn1cnnc1`?
KCNQ2 inh: inactive; KCNQ2 pot: 1.5

Results for Cc1sc2ncnc(N/N=C/c3ccccc3O)c2c1C ?
KCNQ2 inh: inactive

What do the screens show for `Brc1ccc(/C=N/Nc2ccc3ccccc3n2)cc1`?
KCNQ2 inh: inactive; KCNQ2 pot: 1.6

Results for CSCCC1COC(c2cccs2)=N1 (stereo not given) ?
KCNQ2 inh: inactive

Results for CCC1=NN(C(=O)c2ccc(Br)cc2)C(O)(c2ccccc2)C1 (stereo not given) ?
KCNQ2 inh: inactive; KCNQ2 pot: 6*

How did Cc1c(C)n(Cc2ccccc2)c2ccc(C(=O)NCCN3CCOCC3)cc12 do in these assays?
KCNQ2 inh: inactive; KCNQ2 pot: 0.84

Results for Cc1ccccc1NC(=O)CSc1nnc(NC(=O)C2CC2)s1 ?
KCNQ2 inh: inactive; KCNQ2 pot: 0.75

How did CC(=O)Nc1ccc(N/C=C/C(=O)C(C)(C)C)cc1 do in these assays?
KCNQ2 inh: inactive

Results for CC(C)(C)NC(=O)c1cc(-c2ccc3c(c2)OCO3)nc2ccccc12 ?
KCNQ2 inh: -5.6*; KCNQ2 pot: -5.6

What do the screens show for `O=C(NCc1ccco1)Nc1ccc2snnc2c1`?
KCNQ2 inh: inactive; KCNQ2 pot: 6.1*

Compound activity: PubChem BioAssay, Johns Hopkins Ion Channel Center
